Inconclusive results are not listed. Activity calls are given as the source filed them.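 How the source made its calls, unless noted: active means normalized viability below 100% at a tested concentration; inactive means the rest.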
Legend:
[1] = viability loss in pontine glioma line – cell-based, SU-DIPG-XXV, MIPE5.0, CellTiter-Glo, qHTS, dose response (AID 1347065; cut-off not given, nearly all actives have AC50 up to about 26 µM;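 further: cells exposed to compound for 48 hours before ATP readout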); settings: CellTiter-Glo ATP luminescence
[2] = growth inhibition of DIPG cells – cell-based, MIPE5.0 library, qHTS (AID 1347068; cut-off not given, nearly all actives have IC50 up to about 30 µM;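 on IC50: cells exposed to compound for 48 hours before viability readout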); settings: SU-DIPG-XXV viability
[3] = JHH-DIPG-1 glioma cell viability, MIPE5.0 library, CellTiter-Glo luminescence, qHTS (AID 1347067; cut-off not given, nearly all actives have AC50 up to about 26 µM;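 further: cells exposed to compound for 48 hours before readout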); settings: JHH-DIPG-1 glioma viability, CellTiter-Glo ATP luminescence
[4] = viability loss with induced miR-34 in A549 – imaging, A549 dox-inducible miR-34, nuclei and caspase counts, primary screen (AID 1347080;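 active means compounds whose cell count with miR-34 switched on is under 0.7 times the count with it off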); settings: A549 miR-34 inducible, Hoechst nuclei count, 48 h
[5] = compounds altering HSF1 focus formation in cells – imaging, Selleck Cancer Library (AID 1347162; in the data active means plate-normalised HSF1 focus index below about 0.46); settings: human cells, HSF1 nuclear foci imaging, at 10 µM; SSMD: measured here: HSF1 foci SSMD mean; cell count: measured here: cell number; plate-normalised HSF1 focus index: stronger effect = lower value
[6] = MELAS cybrid and Rieske KO viability enhancers – cell-based, MELAS cybrids, Rieske KO mouse fibroblasts, CellTiter-Glo, primary screen (AID 1508586;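 active means mean z-score across replicates of 1.96 or higher in either the MELAS or the Rieske mutant cell line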;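 further: z relative to plate mean and SD of compound and empty wells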); settings: low glucose
[7] = drug combination growth inhibition, ovarian cancer – cell-based, oncology-focused library, rucaparib conditional, profiling panel (AID 1508598); settings: patient-derived ovarian cancer cells, CellTiter-Glo viability, 144 h, stronger effect = lower value

CCC(CC)C(c1ccc(Nc2nc3ccccc3s2)cc1)n1cncn1 (stereo not drawn)
active: AC50 [1] 18.6 µM | IC50 [2] 20.9 µM

O=c1oc2c(C3OCCCO3)c(O)ccc2c2c1CNCC2
inactive: outcome [1] | outcome [3] | outcome [2]

CCCN(CCC)C(=O)C1=Cc2ccc(-c3ccc(C(=O)N4CCCC4)cc3)cc2N=C(N)C1
inactive: outcome [2]
active: AC50 [1] 20.9 µM | AC50 [3] 23.5 µM

Cc1ccc(NC(=O)c2ccc(CN3CCNCC3)cc2)cc1Nc1nccc(-c2cccnc2)n1
inactive: outcome [3] | outcome [2]
active: AC50 [1] 23.5 µM

O=C(Nc1ccc(OC(F)(F)F)cc1)c1sccc1NCc1ccnc2ccccc12
4270: cell count ([4]; measured here: total cells with miR-34 induction, stronger effect = lower value)
0.766: z-score ([6]; Rieske KO mouse fibroblast survival, CellTiter-Glo 72 h)
inactive: outcome [2] | fold change ([4]; stronger effect = lower value, cell number ratio, induced over uninduced) 0.889 | plate-normalised HSF1 focus index [5] 1.18 | z-score ([6]; MELAS cybrid survival, CellTiter-Glo 48 h, stronger effect = higher value) -0.433 | viability ([7]; at 0.000305 µM, OCI-C5x cells, with rucaparib 10 µM, 100% = cells with rucaparib alone) 104% | viability ([7]; at 0.000305 µM, OCI-C5x cells, without rucaparib) 102% | viability ([7]; at 0.00122 µM, OCI-C5x cells, with rucaparib 10 µM, 100% = cells with rucaparib alone) 108% | viability ([7]; at 0.00122 µM, OCI-C5x cells, without rucaparib) 110% | viability ([7]; at 0.00488 µM, OCI-C5x cells, without rucaparib) 105% | viability ([7]; at 0.0195 µM, OCI-C5x cells, with rucaparib 10 µM, 100% = cells with rucaparib alone) 108% | viability ([7]; at 0.0195 µM, OCI-C5x cells, without rucaparib) 113% | viability ([7]; at 0.0781 µM, OCI-C5x cells, with rucaparib 10 µM, 100% = cells with rucaparib alone) 108% | viability ([7]; at 0.0781 µM, OCI-C5x cells, without rucaparib) 113% | viability ([7]; at 0.0781 µM, OCI-P5x cells, with rucaparib 20 µM, 100% = cells with rucaparib alone) 111% | viability ([7]; at 0.0781 µM, OCI-P5x cells, without rucaparib) 108% | viability ([7]; at 0.313 µM, OCI-C5x cells, without rucaparib) 110% | viability ([7]; at 0.313 µM, OCI-P5x cells, with rucaparib 20 µM, 100% = cells with rucaparib alone) 107% | viability ([7]; at 0.313 µM, OCI-P5x cells, without rucaparib) 110% | viability ([7]; at 1.25 µM, OCI-C5x cells, without rucaparib) 107% | viability ([7]; at 1.25 µM, OCI-P5x cells, with rucaparib 20 µM, 100% = cells with rucaparib alone) 103% | viability ([7]; at 1.25 µM, OCI-P5x cells, without rucaparib) 112% | viability ([7]; at 5 µM, OCI-C5x cells, without rucaparib) 117%
7420: cell count [5]
active: AC50 [1] 16.6 µM | AC50 [3] 5.9 µM | viability ([7]; at 0.000305 µM, OCI-P5x cells, with rucaparib 20 µM, 100% = cells with rucaparib alone) 79.8% | viability ([7]; at 0.000305 µM, OCI-P5x cells, without rucaparib) 88.5% | viability ([7]; at 0.00122 µM, OCI-P5x cells, with rucaparib 20 µM, 100% = cells with rucaparib alone) 76.7% | viability ([7]; at 0.00122 µM, OCI-P5x cells, without rucaparib) 81.1% | viability ([7]; at 0.00488 µM, OCI-C5x cells, with rucaparib 10 µM, 100% = cells with rucaparib alone) 98.6% | viability ([7]; at 0.00488 µM, OCI-P5x cells, with rucaparib 20 µM, 100% = cells with rucaparib alone) 79.8% | viability ([7]; at 0.00488 µM, OCI-P5x cells, without rucaparib) 79.7% | viability ([7]; at 0.0195 µM, OCI-P5x cells, with rucaparib 20 µM, 100% = cells with rucaparib alone) 81% | viability ([7]; at 0.0195 µM, OCI-P5x cells, without rucaparib) 79% | viability ([7]; at 0.313 µM, OCI-C5x cells, with rucaparib 10 µM, 100% = cells with rucaparib alone) 98.2% | viability ([7]; at 1.25 µM, OCI-C5x cells, with rucaparib 10 µM, 100% = cells with rucaparib alone) 94.5% | viability ([7]; at 5 µM, OCI-C5x cells, with rucaparib 10 µM, 100% = cells with rucaparib alone) 89.4% | viability ([7]; at 5 µM, OCI-P5x cells, with rucaparib 20 µM, 100% = cells with rucaparib alone) 77.3% | viability ([7]; at 5 µM, OCI-P5x cells, without rucaparib) 54.8%
2.93: SSMD [5]
1.05: fold change ([4]; measured here: relative caspase fold change +Dox/-Dox)
4800: cell count ([4]; measured here: total cells without miR-34 induction)

Nc1nccc(-c2c(-c3ccc(F)cc3)ncn2C2CCN(Cc3ccon3)CC2)n1
inactive: outcome [1] | outcome [3] | outcome [2]

Reference: PubChem BioAssay
